Assay outcomes from PubChem.
Most compounds without a hit are left out; they make up all but 4.6% or so of the library.
tim23-1 inh: tim23-1 yeast growth inhibition | S. cerevisiae tim23-1 growth, BacTiter-Glo luminescence, 24 h | inhibition, % at 20 µM | 330,000 tested, 1.3% active;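 active means growth inhibition of the mutant yeast at or above 50%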;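 further: temperature-sensitive mutant grown at 25 °C; plate controls were DMSO-treated mutant yeast for no effect and medium wells lacking yeast for full effect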
PfHsp90 yeast 2: growth inhibition of yeast expressing Plasmodium Hsp90; S. cerevisiae expressing PfHsp90, BacTiter-Glo ATP, 48 h; yeast lacking PDR1 and PDR3 efflux regulators; inhibition, % at 9.4 µM; 310,000 tested, 0.32% active;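 active means every replicate shows inhibition above about 80%, whatever the replicate mean, limit read from the data; inconclusive means mean inhibition reaches the set limit but some replicate falls short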;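 further: 0% = DMSO neutral controls and 100% = 20 µM radicicol positive controls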
SKKanGAS inh: SKKanGAS growth inhibition; S. pyogenes SKKanGAS, kanamycin growth, BacTiter-Glo, 6 h; 300,000 tested, 1.3% active; inhibition, % at 7.5 µM; AID 1662;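 active means mean replicate score, as percent of positive control median, at least 50; inconclusive means mean below 50 but one replicate at or above 50; inactive means mean and every replicate below 50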;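 further: strain carries kanamycin resistance gene driven by streptokinase promoter and grows in 40 µg/ml kanamycin; loss of luminescence reflects streptokinase promoter inhibition or plain growth inhibition; 0% = median of DMSO wells and 100% = positive control at its reference dose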
tim10-1 inh: inhibits growth of tim10-1 mutant yeast | 330,000 tested, 2.2% active | inhibition, % at 20 µM | S. cerevisiae tim10-1 ts strain growth, BacTiter-Glo, 24 h;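 active means inhibition of at least 40%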;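 further: mutant grown at 25 °C; 0% = DMSO wells with yeast and 100% = wells holding no yeast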
TIM10 inh: TIM10 yeast growth inhibition | S. cerevisiae TIM10 strain growth, BacTiter-Glo luminescence, 24 h | inhibition, % at 10 µM | 330,000 tested, 1.4% active;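 active means inhibition of 40% or more at the single tested concentration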;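 further: wild-type TIM10 isogenic control strain grown at permissive 25 °C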
NLRP3 yeast inh: inhibitors of NALP3 inflammasome in yeast | Yeast reconstituted NLRP3/ASC/caspase-1, beta-gal luminescence, 24 h | inhibition, % at 10 µM | 330,000 tested, 0.39% active | AID 2825;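 active means inhibition of 50% or more; inactive means inhibition below 50%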;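 further: plate controls were induced DMSO wells for no effect and uninduced yeast grown without galactose for full effect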
Starred values were filed as active, the others as inactive; ? = inconclusive; · = not tested or not shown.

SMILES	tim23-1 inh	PfHsp90 yeast 2	SKKanGAS inh	tim10-1 inh	TIM10 inh	NLRP3 yeast inh
COc1ccc(CC(=O)O/N=C(\N)c2ccccn2)cc1OC	-1	-15	-19	24	4	15
Cc1cc(C)c2c(NC(N)=S)n[nH]c2n1	-2	·	4	1	-15	7
OC(CNCCC1C=Nc2ccccc21)Cn1c2ccc(Cl)cc2c2cc(Cl)ccc21 (configuration not stated)	·	105*	136*	·	·	·
Cc1cc(/C=C2\SC(=O)NC2=O)c(C)n1-c1ccc(N2CCOCC2)cc1	17	-2	100*	14	21	24
CCn1c(NN)nc2sc3c(c2c1=O)CCC3	-16	1	·	-18	-6	1
CCCCCCCCCCOC(=O)Cn1c(COc2ccccc2)[n+](C)c2ccccc21	-40	-2	81*	-6	19	16
OC(c1ccc(OCc2ccccc2)cc1)c1nnc(-c2ccccc2)o1 (configuration not stated)	15	-34	57*	18	12	16
CCOc1ccc2oc(C(=O)NNC(=O)c3ccccc3O)c(C)c2c1	-16	3	69*	0	-21	3
COc1cc(Cl)cc(/C=C/c2ccc3cccc(O)c3n2)c1OC	10	10	87*	26	11	13
NS(=O)(=O)c1ccc(N2N=C(c3ccccc3)CC2c2ccc(F)cc2)cc1 (configuration not stated)	18	-2	64*	26	8	8
Clc1nssc1=Nc1ccc(Br)cc1	·	105*	0	·	·	·
CCC(CC)C(=O)OCC(=O)NC12CC3CC(CC(C3)C1)C2	29	·	-1	30	26	6
Oc1c(Cl)cc(Cl)cc1CNn1cnnc1	-49	·	-3	9	18	-31
COc1cccc(/C=C/C(=O)c2cccc([N+](=O)[O-])c2)c1	49	0	-5	40	19	6
COc1ccc(NS(=O)(=O)c2cccc(C(=O)NN=C(C)c3ccco3)c2)cc1	7	-5	·	0	0	7
O=C(Nc1ccc(NC(=O)c2ccc([N+](=O)[O-])o2)cc1Cl)c1ccco1	47	-39	8	-6	26	12
C=C(C)COc1ccc(-c2n[nH]c(C)c2-c2ccc(OC)cc2)c(O)c1	23	-33	61*	14	39	4
CN(C)CCCN(C(=O)c1cc(-c2cccs2)nc2ccccc12)c1nc2c(F)cccc2s1	-3	25	18	37	30	27
COc1ccc(C2NC(=O)c3ccccc3N2)cc1OC (configuration not stated)	11	-8	0	22	10	-4
Cc1cc(C)c2nc(N3C(=O)C(O)=C(C(=O)c4ccco4)C3c3ccco3)sc2c1 (configuration not stated)	27	-48	78*	6	-1	4
Cc1ccc(C(C)C)c(OCc2nn(CC(=O)c3ccc(OC(F)F)cc3)c3[n+]2CCCCC3)c1	17	9	71*	30	22	0
O=C(NNC(=S)Nc1ccc(Cl)c(Cl)c1)c1ccccn1	18	-53	102*	-3	3	16
O=C(Cc1cccs1)Nc1cccc(-c2nc3cc4ccccc4cc3[nH]2)c1	·	24	72*	·	·	·
CC(=O)OCC1=C(C(=O)O)N2C(=O)C(NC(=O)CCn3nc(C)c(Cl)c3C)C2SC1 (configuration not stated)	1	-9	95*	-7	1	7
CC(C)C[C@@H](C(=O)NCc1ccco1)N1C(=O)N2CCc3c([nH]c4ccccc34)[C@@]2(C)C1=O	6	15	10	22	14	0
SMILES	tim23-1 inh	PfHsp90 yeast 2	SKKanGAS inh	tim10-1 inh	TIM10 inh	NLRP3 yeast inh
COc1ccccc1N1CCN(Cc2nc(N)nc(Nc3ccc(C)c(Cl)c3)n2)CC1	17	·	76*	38	5	9
COc1ccc(C(C)=O)cc1COC(=O)c1cccnc1SC	-10	3	9	12	12	12
O=[N+]([O-])c1ccc(N2CCCCC2)c(Cl)c1N1CCCCC1	9	14	93*	9	-2	13
O=C(Nc1nc(-c2cc(Cl)sc2Cl)cs1)c1cccs1	29	3	61*	29	36	38
Cc1ccc(C)n1-c1ccc(NC(=O)c2ccccc2)cc1	26	0	8	13	-9	4
COc1ccc(-c2nc(NC(=O)C3CC(=O)N(c4ccc5c(c4)OCCO5)C3)sc2C)cc1 (configuration not stated)	22	11	55*	24	18	10
O=C(CN1CCC(C(=O)c2ccc3c(c2)OCCO3)CC1)Nc1ccccc1F	26	24	-2	26	-5	5
Cc1ccc2cccc(OCc3ccc(F)cc3)c2n1	28	5	2	17	1	15
COc1cc(C(=O)NC(=S)NNC(=O)c2ccc3c(c2)OCO3)cc(OC)c1OC	9	13	70*	15	7	19
Fc1ccccc1OCCn1c(=S)[nH]c2ccccc21	37	-9	-2	12	19	33
CCCCn1c(N)c(N(CC(C)C)C(=O)c2oc3c(Cl)cccc3c2C)c(=O)[nH]c1=O	0	-8	11	-4	0	11
NC(=O)c1cnn(C2CCS(=O)(=O)C2)c1 (configuration not stated)	12	-3	-13	4	3	1
CCCCCC(=O)NNC(=O)c1c(O)c2ccccc2n(CC)c1=O	26	22	94*	-3	7	34
COc1ccc(OC)c(COC(=O)c2cccc(S(=O)(=O)N3CCCCC3)c2)c1	17	·	·	6	11	8
COc1ccc(S(=O)(=O)NCC2CCCN(C(=O)CSC)C2)cc1 (configuration not stated)	8	-8	5	6	-11	24
O=[N+]([O-])/C=C\c1ccc(N2CCCC2)c(F)c1	·	106*	-1	·	·	·
O=c1c2cc(Cl)ccc2nc(-c2ccc(Cl)c(Cl)c2)n1O	49	18	74*	3	30	24
CCc1ccc(C(C)NC(=O)Cn2cnc3c(=O)n(C)c(=O)n(C)c32)cc1 (configuration not stated)	-6	·	-15	11	-30	-10
CC(C)(O)CCc1c(-c2ccc(O)cc2O)oc2c3c(cc(O)c2c1=O)OC(C)(C)C=C3	19	-21	23	11	5	11
Cc1cc2nc(Cl)c(Cl)nc2cc1C	3	3	-4	9	-15	-16
CCCCCCCCCCCC1=C(O)C(=O)C=C(O)C1=O	·	-7	102*	·	·	·
CSc1ccccc1NC(=O)Cn1c([N+](=O)[O-])cnc1C	12	14	-8	10	-8	11
COc1ccccc1C(=O)NNC(=S)NC(=O)c1cccs1	9	92*	104*	0	1	23
